# Pf Dd2 growth – Plasmodium falciparum Dd2 growth inhibition. AID 1347417. 120,000 compounds, 4.3% hits. P. falciparum Dd2 growth, SYBR Green, 72 h. Potency, µM (doses to about 28.9 µM), without a hit: at the highest dose activity, negative = inhibition, most hits filed as inhibitors; active = well fitted inhibition curve with a large enough effect;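 also: plate controls were DMSO vehicle for no effect and reference drug for full effect; nearly all actives have a fitted effect of over 65% in size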
#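 Infected erythrocytes (Dd2, 0.3% parasitemia, 2.5% hematocrit final) are added to compound in RPMI-1640/Albumax II medium, grown 72 h at 37C in low oxygen, then lysed with saponin/Triton-X containing SYBR Green and read by fluorescence.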
# Starred values were filed as active, the others as inactive; i = inactive; [ ] = dose if it differs, or a comment. The sample as a whole holds a higher share of hits than the screen did. Potency is read from the fitted curve at half-maximal effect.
SMILES,Pf Dd2 growth
CC(Cn1cccn1)C(=O)N1CCC(Oc2ccccc2)(C(=O)O)CC1 (stereo not given),-7%
CCNC(=O)[C@@H]1CCCN1C1(C(=O)NC)CCC1,6%[44.1 µM]
CCN(CC)C(=O)CC[C@@H]1CNC(=O)[C@@H]2C[C@H](NC(=O)c3ccc(N(C)C)cc3)CN12,-4%[44.1 µM]
O=C(NCCN1CCCCC1)C1Cn2cccc2C(=O)N1Cc1cccnc1 (stereo not given),3%
COc1ccc(CC(=O)NCc2cn[nH]c2-c2ccc(C)cc2)cc1,-11%
COc1cccc(CNC(=O)[C@@H]2C[C@@H](O)CN2C2CCN(C(=O)c3ccncc3)CC2)c1,-19%
COCCN1CCC(CN(Cc2ccncc2)C(=O)[C@@H]2C[C@@H]3C=C[C@H]2C3)CC1,-8%
N#Cc1cccc(C(=O)N2C[C@@H](CO)[C@H](c3ccccn3)C2)c1,19%
CC(C)c1nc2c(c(-c3ccc(O)cc3)n1)CCN(C(=O)c1cccc(Cl)c1)CC2,7.9µM*
CCc1cccc(NC(=O)Nc2ccc3c(c2)N(C)C(=O)c2ccccc2S3)c1,i
COc1ccc(C(=O)N[C@@H]2CCC[C@@H]2C(=O)N2CCN(Cc3ccc(F)cc3)CC2)cc1,-19%
CCC(Nc1ccc(-c2nc(-c3ccccn3)no2)cc1[N+](=O)[O-])c1ccccc1 (stereo not given),3.5µM*
CN1CCC(C(=O)N2Cc3ccccc3CC3(CCCN(Cc4cccnc4)C3)C2)CC1 (stereo not given),8.9µM*
COCCNC(=O)[C@@H]1C[C@H](Oc2cccnc2)CN1C(=O)c1ccoc1,25%
COc1ccc(NC(=O)c2oc3ccc4c(c3c2C)C(=O)CC(C)(C)O4)cc1OC,i
O=C1NCCOCCCN(C(=O)c2nccc3ccccc23)[C@H]2CCCC[C@@H]12,i
CCc1ccc(NC(=O)CSc2nc3ccccc3nc2Cc2ccc(C)cc2)cc1,8%
COC(=O)c1ccc2nc(C[C@@H]3C[C@@H](C(C)C)[C@H](CNC4CCOCC4)C=C3C)[nH]c2c1,-20%
COc1ccc(Cl)cc1C(=O)N1CCCC(n2cc(-c3noc(C)n3)nn2)C1 (stereo not given),i
CC(C)NC(=O)NC1CC2(CCN(Cc3ccc(O)cc3)CC2)c2ccccc21 (stereo not given),2.8µM*
COCCN1CCCCC(CC(=O)Nc2ccc(C)c(F)c2)C1=O (stereo not given),-20%
CCOc1ccc(NC(=O)Cn2c(C)cc3nc4n(c(=O)c32)CCCC4)cc1,i
COc1ccc(OC)c(NC(=O)CSC2=Nc3ccccc3C3=NC(CCC(=O)NCc4ccccc4)C(=O)N23)c1 (stereo not given),13µM*
O=C(CN1CC2CC(C1)[C@H]1CCCC(=O)N1C2)NCCCc1ccccc1 (stereo not given in full),-18%
CN(c1ccccc1)c1ccc2nnc(-c3cc(C(=O)NCCc4ccccc4)ccn3)n2n1,8.9µM*
SMILES,Pf Dd2 growth
COc1cc(C2Nc3ccccc3-c3cc(C)nn32)ccc1O (stereo not given),1%
CN(Cc1cccnc1)C(=O)CCC[C@H]1NC[C@@H]2C[C@H]1CN(Cc1ccccc1)C2,-9%
Cc1cccc(Cn2c(SCc3ccc(C(=O)NC4CCCC4)cc3)nc3cccnc32)c1,-26%
CC1CCN(c2ccc(CNC(=O)CC3CCOCC3)cc2)CC1,i
CCN1c2cc(C(=O)Nc3cccc(C(F)(F)F)c3)ccc2C(=O)N2CCCC21 (stereo not given),158%
Clc1cccc(CN2CC[C@H](c3nc4ccccc4[nH]3)C2)c1,i
CCc1nc2c(c(-c3ccc(Cl)cc3)n1)CN(C(C)=O)CC2,3%[44.1 µM]
COc1cccc(NC(=O)c2sc3nc(C)c(C(=O)Nc4ccc(C)cc4C)c(-c4ccc(Br)cc4)c3c2N)c1,8.9µM*
C[C@H]1CN(C(=O)c2nn(C)c3ccccc23)C[C@@H]1c1nc(-c2ccncc2)no1,i
O=C1NCCCCCN(Cc2ccccn2)[C@H]2CCC[C@@H]12,i
CCOC(=O)c1c(NC(=O)COc2ccc(Br)cc2)sc2c1CCCC2,20%
CC(C)CCN1CCCC2(CC(Cc3ccccc3)=NO2)C1 (stereo not given),-18%[44.1 µM]
COc1ccc(-c2nc(CN3CCN(CCO)CC3)c(C)o2)c2ccccc12,11µM*
Nc1nc(CCNC(=O)[C@H]2CNC[C@H](C(=O)N3CCOCC3)C2)cs1,-8%
COc1ccc(CN2CCC(C3CCN(S(C)(=O)=O)CC3)C2)cc1OC (stereo not given),i
NC(=O)c1ccnc(-c2cc(NCc3ccccn3)nc3[nH]ccc23)c1,-25%
CN(C)c1ccc2ncc(Nc3cc(F)cc(N4CCOCC4)c3)n2n1,10µM*
CC1CCN(S(=O)(=O)c2ccc3c(c2)oc(=O)n3CC(=O)NCc2ccc(F)cc2)CC1,5.6µM*
O=C(COc1ccccc1)N[C@H]1CO[C@H]2[C@@H]1OC[C@H]2OC(=O)Nc1ccccc1,i
CC(=O)N1CCc2c(sc3c2c(=O)n(Cc2ccccc2)c(=O)n3Cc2cccc(Cl)c2)C1,10µM*
O=C1NCCCCCCN(Cc2cccc(F)c2)[C@H]2C[C@H](C(=O)N3CCc4ccccc4C3)C[C@@H]12,3.5µM*
COC1CCC12CCN(C(=O)c1ccc3[nH]ccc3c1)CC2 (stereo not given),-15%
COc1cccc(CN2Cc3cc(NC(=O)c4cc(OC)cc(OC)c4)ccc3OCC2=O)c1,4.5µM*
Cc1noc(C)c1CN1CCCN(S(=O)(=O)c2ccccc2)CCC(=O)NCC1,-2%
Cc1nc(N2CCC(NC(=O)c3ccccn3)CC2)cc(C(F)(F)F)n1,-14%
SMILES,Pf Dd2 growth
COc1ccc(C2(C(=O)N3C[C@@H](CO)[C@H](c4ccccn4)C3)CC2)cc1,12%
COC(=O)N1CCC2(CC1)Cc1ccccc1NC2=O,-17%[44.1 µM]
CC(C)C[C@@H]1N[C@H](C(=O)NCC2CC2)Cc2cn(Cc3ccccn3)c3cccc1c23,-23%[44.1 µM]
N#Cc1ccc(C(=O)N2CCCOCCNC(=O)CC2)cc1,-15%
Cc1ccccc1C(=O)N1CCC(c2nn(Cc3ccccc3)c(=O)[nH]2)CC1,-16%
CC(C)CC(=O)N[C@H](C)c1onc(-c2cccnc2)c1C(=O)O,5%[44.1 µM]
COCC(=O)Nc1ccc(-c2c(-c3cccc(OC)c3)nn(-c3ccccc3)c2OC(C)=O)cc1,-22%
COc1cc(CNC(=O)c2nc3nc(-c4ccccc4)c(Cl)cc3n2C)cc(OC)c1,8.9µM*
COc1cc(NC(=O)N[C@H]2CO[C@H]3[C@@H]2OC[C@@H]3Nc2nccc(-c3ccc(-c4ccccc4)cc3)n2)cc(OC)c1,-27%
CCC(CC)C(=O)N1C[C@@H]2OCC(=O)N(Cc3ccccc3)[C@@H]2C1,i

# Bioassay records (PubChem BioAssay)
